TDP1 cell CPT: qHTS for Inhibitors of human tyrosyl-DNA phosphodiesterase 1 (TDP1): qHTS in cells in presence of CPT. Potency, µM (doses to about 46.2 µM), for the others: top-dose activity change, negative = growth inhibition, actives largely listed as inhibitors. AID 686979, 2013. actives 12% (n = 420,000). chicken DT40 Tdp1-/-;hTDP1 cells + 20 nM CPT, ATP luminescence, 48 h; further: potency means the concentration at half of the fitted maximal effect; on the % scale 0 is the no-effect control and ±100 the full control effect; nearly all actives have a fitted effect of over 55% in size
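Chicken DT40 Tdp1-/- cells stably complemented with human TDP1 were seeded at 400 cells/well in medium containing 20 nM camptothecin, exposed to pin-transferred compounds, and grown at 37 °C for at least 48 hr. Viability was read as ATP luminescence.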
MCF10A rereplic: A quantitative high throughput screen for small molecules that induce DNA re-replication in MCF 10a normal breast cells; Potency, µM (top dose mostly 46.1 µM), for inactives: top-dose activity, positive = re-replication, actives largely listed as activators; actives 2.9% (n = 350,000); MCF 10A DNA re-replication, Hoechst nuclear intensity, 48 h; further: potency means the concentration at half of the fitted maximal effect; % of control where 0% means no effect; nearly all actives have a fitted effect of over 50% in size
DT40 TDP1 no CPT: qHTS for Inhibitors of human tyrosyl-DNA phosphodiesterase 1 (TDP1): qHTS in cells in absence of CPT; DT40 Tdp1-/- hTDP1 cells, no CPT, ATP luminescence, 48 h; Potency, µM (highest dose often 46.2 µM), for inactives: top-dose activity change, negative = growth inhibition, usual class: inhibitors; actives 15% (n = 420,000); AID 686978, 2013; further: potency means the concentration at half of the fitted maximal effect; on the % scale 0 is the no-effect control and ±100 the full control effect; nearly all actives have a fitted effect of over 55% in size
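Growth kinetics read by CellTiter-Glo luminescence after ≥48 hr at 37 °C. Cells: DT40 Tdp1-/- stably carrying human TDP1, 400 per well, compound exposure in the absence of CPT (DMSO vehicle).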
IL-1B inflam inh: qHTS for Inhibitors of Inflammasome Signaling: IL-1-beta AlphaLISA Primary Screen; actives 4.7% (n = 360,000); activity change, % at 57.5 µM; THP-1 LPS/ATP IL-1B secretion, AlphaLISA, 16 h; active compounds read low; AID 743279, 2014; in the data active means activity change below about -50%; inconclusive means mostly about -30% to -49%; further: on the % scale 0 is the no-effect control and ±100 the full control effect
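Secreted IL-1B measured by AlphaLISA bead assay after 16 h compound exposure of THP-1 cells; compounds (final up to 57.5 uM) added 1 h before LPS (250 ng/mL) and ATP (1.25 mM) stimulation; lower signal means less secretion.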
SW480 rerep: A quantitative high throughput screen for small molecules that induce DNA re-replication in SW480 colon adenocarcinoma cells; SW480 DNA re-replication, Hoechst DNA content imaging, 48 h; Potency, µM (highest dose often 46.1 µM), inactives show top-dose re-replication activation, hits mostly activators; actives 1.8% (n = 340,000); AID 624297, 2012; further: potency means the concentration at half of the fitted maximal effect; % of control where 0% means no effect; nearly all actives have a fitted effect of over 55% in size
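Readout is total intensity of Hoechst-stained nuclei, excited at 405 nm and collected at 500-530 nm. Compound treatment lasted 48 hr at 37 C in 5% CO2 before staining.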
BCR signal inh: qHTS Assay to Find Inhibitors of Chronic Active B-Cell Receptor Signaling. ABC-DLBCL IkBa-CBG/CBR reporter, luminescence ratio, 4 h. Potency, µM (top dose mostly 46.1 µM), for inactives: top-dose activity change, negative = inhibition, hits mostly inhibitors. actives 0.05% (n = 340,000); active means well fitted inhibition curve with a large enough effect in the signal ratio, with a control signal flat, not every such curve was filed as active; inconclusive means small, poorly fitted or top-dose-only effect, or effect the other way, or a change in a side signal; the % refers to the signal ratio;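 further: potency means the concentration at half of the fitted maximal effect; plate controls were basal doxycycline-induced cells for no effect and cells given 10 µM MG132 for full effect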
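TMD8 human ABC-DLBCL cells with doxycycline-inducible IκBα–green luciferase fusion and unfused red luciferase, in 0.5% FBS medium; compounds up to 46 uM, 4 h at 37C. Green/red luminescence ratio, filter-overlap corrected, fitted to concentration-response curves.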
* marks the source's active call; other numbers are inactive results; u = inconclusive; x = no result shown; [ ] = remark or other dose. An excerpt weighted towards active compounds, which were near 19% of everything screened. Unless noted, the call rests on the fitted dose curve; in most records, active means well fitted curve in the direction sought with a large enough effect; inconclusive means small, poorly fitted or top-dose-only effect, or another doubt; inactive means no such curve, though single readings can be large; an effect the other way counts as inactive or inconclusive.

SMILES	TDP1 cell CPT	MCF10A rereplic	DT40 TDP1 no CPT	IL-1B inflam inh	SW480 rerep	BCR signal inh
COc1cc(OC)cc(-c2noc(-c3csc([C@@H]4O[C@H](CO)[C@H](O)[C@H](O)[C@H]4O)n3)n2)c1	0%	x	-10%	-10	x	x
Cc1nc(C(=O)Nc2ccccc2Cl)cc2c1[nH]c1ccccc12	u	-1%	6.5µM*	-2	u	u
COc1cc2nc(N3CCOCC3)nc(NC3CCN(Cc4ccccc4)CC3)c2cc1OC	16µM*	x	11µM*	x	x	x
CCOc1ccc(NC(=O)c2sc3nc4c(c(-c5ccccc5)c3c2N)C(=O)CC(C)(C)C4)cc1	u	x	-19%	x	x	x
Cc1[nH]nc2c1C(C(C)c1ccccc1)C(C#N)=C(N)O2 (centres undefined)	u	9%	u	-86*	-2%	u
Cc1cc(C)c(S(=O)(=O)c2ccc(F)cc2)c(C)c1	-21%	x	u	24	x	x
C/C=C(/C)C(=O)OC(C)(C)[C@@H]1Cc2c(ccc3ccc(=O)oc23)O1	18µM*	20%	u	6	-1%	-1%
CCc1cc(=O)oc2c3c(c(Cl)cc12)OCN(Cc1cccc(OC)c1)C3	-24%	x	-19%	x	x	x
CC(C)(C)NC(=O)C12CCC(C)(c3nc4ccccc4nc31)C2(C)C (centres undefined)	11µM*	u	22µM*	21	-3%	7%
COc1ccc(CCC(=O)OCC(=O)NC2CCCC2)cc1OC	5%	x	-1%	-6	x	x
COc1ccc(CCNC(=O)COC(=O)Cc2c[nH]c3ccccc23)cc1OC	u	0%	-28%	27	-3%	-19%
NC(N)=NN=C1c2ccccc2-c2ccccc21	27%	14%	u	-64*	3%	u
Cc1cccc(N2CCN(C(=O)C3CCN(S(=O)(=O)c4c(C)noc4C)CC3)CC2C)c1 (centres undefined)	8.2µM*	11%	9.2µM*	4	-2%	u
O=C(O)C(CCc1ccccc1)(Cc1ccccc1)C(=O)O	-22%	7%	0%	9	-10%	x
COc1ccc(CCNC(=O)CCn2cccc2)cc1OC	7%	18%	-8%	9	-4%[9.22 µM]	-1%
O=[N+]([O-])c1cc(S(=O)(=O)C(F)(F)F)ccc1N1CCN(c2ccccc2)CC1	u	3%	16µM*	u	3%	4%
CCn1c(=O)cc(OCC(=O)N2CCN(c3cccc(Cl)c3)CC2)c2ccccc21	23µM*	x	15µM*	x	x	x
COc1ccccc1N(C)S(=O)(=O)c1ccc(C(=O)NC2CCCCC2)cc1	15µM*	15%	u	-21	-3%	-2%
COc1ccc([N+](=O)[O-])cc1NC(=O)C(C)Sc1ccccc1 (centres undefined)	u	-6%	u	7	x	7%
Cc1nc(-c2ccc(Cl)cc2)sc1CCNC(=O)c1ccc(C(F)(F)F)cc1	8.2µM*	x	12µM*	x	x	x
Cc1cccc[n+]1CC(=O)c1ccc([N+](=O)[O-])cc1	21µM*	-30%	16µM*	18	-30%[1.84 µM]	x
CCOCC(=O)Nc1ccc([N+](=O)[O-])cc1OC	17%	0%	-16%	-62*	6%	-1%
Cn1c(=O)c2[nH]c(Cc3cccc4ccccc34)nc2n(C)c1=O	u	4%	16µM*	19	-2%	x
COc1ccc(Cl)cc1NS(=O)(=O)c1cccc(C(=O)NC2CC2)c1	-10%	-5%	-29%	-6	-5%	-2%
CCCCn1c(N)c(N(CCOC)C(=O)CC(NC(=O)c2ccccc2Cl)c2ccccc2)c(=O)[nH]c1=O (centres undefined)	-11%	-6%	23%	4	-11%	x
SMILES	TDP1 cell CPT	MCF10A rereplic	DT40 TDP1 no CPT	IL-1B inflam inh	SW480 rerep	BCR signal inh
CCOC(=O)C1CCN(C(=O)CC(C)c2ccccc2)CC1 (centres undefined)	18µM*	29%	u	1	2%	x
Cn1c(=O)c2c(nc(NCCOc3ccc(C(C)(C)C)cc3)n2C)n(C)c1=O	1.5µM*	16µM*	1.8µM*	24	-691%	3%
CCCSc1ncc(Cl)c(C(=O)Nc2sc(C(C)=O)c(C)c2C(=O)OCC)n1	3%	x	-24%	x	x	x
O=[N+]([O-])c1ccccc1Oc1ccc(S(=O)(=O)N2CCOCC2)cc1	u	17%	21µM*	0	u	-12%
Cc1ccc(Nc2nc(CSc3nnc(-c4ccc(F)cc4)n3C)cs2)cc1	15µM*	13%	u	0	u	-2%
COc1cc2c(cc1OC)C1(Nc3c-2c(C)nn3-c2ccccc2)C(=O)Nc2ccccc21 (centres undefined)	-22%	u	-26%	-18	-3%[9.22 µM]	17%
Cc1nn(S(=O)(=O)c2ccccc2)c(C)c1S(=O)(=O)N1CCOCC1	-8%	-3%	-4%	-1	-9%	6%
C#CCNC(=O)C[C@@H]1C[C@@]2(C(=O)OC)CC(C)(C)CC=C2N(Cc2ccccc2)C1=O	u	x	u	5	x	x
CCC1CN(C(=O)N2CCC(C(=O)NCCc3ccccc3OC)CC2)c2ccccc2O1 (centres undefined)	u	u	13µM*	-18	1%	-5%
COc1ccc(C)cc1-n1nnnc1SCc1cn2ccsc2n1	u	-3%	u	8	1%	0%
COC(=O)Nc1ccc(SCC(=O)c2cccc([N+](=O)[O-])c2)cc1	u	23µM*	21µM*	-19	u	u
CCCCC(=O)N(C)c1c(CC)nc2c(OCC(=O)c3ccc(F)cc3)cccn12	u	x	u	-4	x	x
O=C(Nc1ccc(F)cc1)C(c1cc2ccccc2o1)N1CCN(C(=O)c2ccco2)CC1 (centres undefined)	-18%	x	u	u	x	x
COc1ccccc1CC(=O)Nc1cc(OC)c(NC(=O)c2ccccc2)cc1OC	-59%	2%	13µM*	-21	3%	-5%
O=C(CCNc1cccc(F)c1)c1cccc([N+](=O)[O-])c1	5.8µM*	u	4.1µM*	-86*	-2%	u
COc1ccc(OC)c(NC(=O)c2c3c(nc4ccccc24)CCC3)c1	u	-1%	-29%	30	9%	-17%

High-throughput results: PubChem, National Center for Advancing Translational Sciences (NCATS)
